Activity calls are given as the source filed them.

The test system of assay [1] is Plasmodium falciparum Sir2 (PF13_0152, Sir2A). Briefly: pfSir2 binders on small-molecule microarrays, primary screen, biochemical, small-molecule microarray, 635 nm fluorescence (AID 1098).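 Also: score merges spot fluorescence intensity with its signal-to-noise ratio.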 The following applies: small-molecule microarray binding, fluorescence 635 nm; higher = more signal.
A short description of assay [2]: small-molecule microarray binders of probe aDKK1, primary screen, biochemical, biotinylated probe, 635/667 nm fluorescence (AID 1099).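 Also: score merges 667nm spot fluorescence with signal to noise across triplicate slides.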 As to conditions: higher = more signal.
Assay [3] is described as follows: small-molecule microarray binders of probe aCHRDL2, primary screen, biochemical, biotinylated probe, 635/667 nm fluorescence (AID 1100). The following applies: higher = more signal.
Assay [4] is described as follows: splicing luciferase reporter signal modulators, primary screen, spliceosome inhibition project, cell-based, HEK293, splice +/- reporter (AID 1101).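 Also: HEK293 cells carrying a splicing-competent luciferase reporter gene; test concentration not given here.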 The following applies: luminescence, 24 h, higher = more signal, called active from +8 up or from −8 down.
For assay [5], the target named is Fibroblast growth factor 10 (Homo sapiens) (UniProt O15520). Briefly: FGF10 binders on small-molecule microarrays, primary screen, biochemical, small-molecule microarray, 635 nm fluorescence (AID 1102). The following applies: FGF10 binding, fluorescence 635 nm, higher = more signal.
Fibroblast growth factor 10 (Homo sapiens), sequence (O15520 whole entry, looked up): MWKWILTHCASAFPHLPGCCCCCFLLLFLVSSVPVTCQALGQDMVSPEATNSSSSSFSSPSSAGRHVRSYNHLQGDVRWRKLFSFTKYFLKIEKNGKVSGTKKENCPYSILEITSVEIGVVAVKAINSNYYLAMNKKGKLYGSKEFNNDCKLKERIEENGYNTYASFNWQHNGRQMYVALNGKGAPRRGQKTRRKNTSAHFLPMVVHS
In assay [6] the test system is glycogen synthase kinase-3 (GSK3A per assay name; protocol says GSK3B). Nature of the assay: GSK3 binders on small-molecule microarrays, primary screen, biochemical, small-molecule microarray, 635 nm fluorescence, GSK3A (AID 1103). Also: the record names both GSK3A and GSK3B. The following applies: small-molecule microarray binding, fluorescence 635 nm; higher = more signal.
In assay [7] the target is Epidermal growth factor receptor (Homo sapiens) (UniProt P00533). Briefly: EGFR binders on small-molecule microarrays, primary screen, biochemical, small-molecule microarray, 635 nm fluorescence (AID 1104).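 Also: score merges 667 nm emission intensity with spot signal to noise over triplicate slides.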 The following applies: EGFR binding, higher = more signal.
Epidermal growth factor receptor (Homo sapiens), sequence (P00533 whole entry, looked up): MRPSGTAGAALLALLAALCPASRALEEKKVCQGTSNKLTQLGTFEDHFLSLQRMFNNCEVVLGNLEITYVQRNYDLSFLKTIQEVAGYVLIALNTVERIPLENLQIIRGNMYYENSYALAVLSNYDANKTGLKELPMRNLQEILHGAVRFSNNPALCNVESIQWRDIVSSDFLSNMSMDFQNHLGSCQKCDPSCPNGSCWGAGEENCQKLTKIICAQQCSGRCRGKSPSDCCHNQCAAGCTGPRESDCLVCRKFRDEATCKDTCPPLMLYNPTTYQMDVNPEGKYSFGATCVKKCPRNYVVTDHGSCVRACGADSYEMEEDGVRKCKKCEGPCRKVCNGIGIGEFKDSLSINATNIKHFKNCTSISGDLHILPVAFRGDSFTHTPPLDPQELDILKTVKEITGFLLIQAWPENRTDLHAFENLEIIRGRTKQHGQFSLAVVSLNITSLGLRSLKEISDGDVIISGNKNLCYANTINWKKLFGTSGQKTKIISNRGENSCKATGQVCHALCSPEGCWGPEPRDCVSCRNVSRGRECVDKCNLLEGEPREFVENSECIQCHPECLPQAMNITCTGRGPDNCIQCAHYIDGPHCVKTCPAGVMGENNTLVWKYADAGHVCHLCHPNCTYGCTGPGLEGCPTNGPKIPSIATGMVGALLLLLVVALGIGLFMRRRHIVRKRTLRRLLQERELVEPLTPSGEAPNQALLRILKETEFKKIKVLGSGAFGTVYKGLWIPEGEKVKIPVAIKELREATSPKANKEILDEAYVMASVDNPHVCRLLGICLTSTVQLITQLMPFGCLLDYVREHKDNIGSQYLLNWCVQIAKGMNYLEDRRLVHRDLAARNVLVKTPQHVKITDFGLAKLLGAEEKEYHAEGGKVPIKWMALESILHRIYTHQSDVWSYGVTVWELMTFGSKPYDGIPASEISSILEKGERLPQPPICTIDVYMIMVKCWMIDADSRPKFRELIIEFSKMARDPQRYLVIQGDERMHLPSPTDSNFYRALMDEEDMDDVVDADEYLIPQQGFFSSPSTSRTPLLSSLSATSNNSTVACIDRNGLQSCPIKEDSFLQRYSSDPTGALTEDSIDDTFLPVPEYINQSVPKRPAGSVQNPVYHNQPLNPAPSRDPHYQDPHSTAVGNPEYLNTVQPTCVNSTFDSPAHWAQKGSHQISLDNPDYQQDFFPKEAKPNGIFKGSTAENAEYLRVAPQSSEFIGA
Assay [8] has as its target Follistatin-related protein 3 (Homo sapiens) (UniProt O95633). Briefly: FSTL3 binders on small-molecule microarrays, primary screen, biochemical, small-molecule microarray, 635 nm fluorescence (AID 1105).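 Also: score merges emission near 667 nm and signal to noise per printed spot across three slides.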 As to conditions: FSTL3 binding, higher = more signal.
Assay [9] deals with Dickkopf-related protein 1 (Homo sapiens) (UniProt O94907). Nature of the assay: DKK1 binders on small-molecule microarrays, primary screen, biochemical, small-molecule microarray, 635 nm fluorescence scan (AID 1106).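 Also: score merges emission near 667 nm with signal to noise over three replicate slides.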 As to conditions: DKK1 binding, higher = more signal.
Dickkopf-related protein 1 (Homo sapiens), sequence (O94907 whole entry, looked up): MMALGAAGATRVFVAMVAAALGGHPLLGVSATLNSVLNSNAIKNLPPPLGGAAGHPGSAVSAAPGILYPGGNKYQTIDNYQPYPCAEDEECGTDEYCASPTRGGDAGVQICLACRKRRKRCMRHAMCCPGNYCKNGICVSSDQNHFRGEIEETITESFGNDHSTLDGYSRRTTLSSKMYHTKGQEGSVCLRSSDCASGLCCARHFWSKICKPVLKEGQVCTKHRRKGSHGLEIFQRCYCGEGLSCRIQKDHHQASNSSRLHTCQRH
The subject of assay [10] is Inhibin beta A chain (activin A). Nature of the assay: INHBA (activin A) binders on microarrays, primary screen, biochemical, small-molecule microarray, 635 nm fluorescence scan (AID 1107).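 Also: mouse activin A protein probed at 4.33 µg/mL on printed slides; score merges bound-protein fluorescence near 667 nm with spot signal-to-noise.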 As to conditions: small-molecule microarray binding, higher = more signal.
The test system of assay [11] is Human papillomavirus type 1a protein E7 (residues 44-93). Nature of the assay: HPV1a E7 fragment binders on microarrays, primary screen, biochemical, small-molecule microarray, residues 44-93, 635 nm fluorescence (AID 1108).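 Also: E7 fragment applied at 1 µg/mL in TBST for 1 h at 4 C; score combines spot fluorescence with its signal to noise ratio.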 As to conditions: small-molecule microarray binding, fluorescence 635 nm; higher = more signal.
Assay [12] can be described thus: modulators of HCV replicon luciferase signal, primary screen, HCV replication inhibitor project, Huh7 cells, luciferase reporter (AID 1109).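 Also: huh7 hepatoma cells harbouring a luciferase neomycin HCV replicon reporter; luciferase luminescence as measure of HCV replicon replication; test concentration not given here.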 As to conditions: 48 h, higher = more signal. On the technique in general: Replicon systems follow genome replication, usually without infectious particles.
The target in assay [13] is Left-right determination factor 2 (Homo sapiens) (UniProt O00292). Briefly: LEFTY2 binders on small-molecule microarrays, primary screen, biochemical, small-molecule microarray, 635 nm fluorescence scan (AID 1110). As to conditions: LEFTY2 binding, higher = more signal.
Left-right determination factor 2 (Homo sapiens), sequence (O00292 whole entry, looked up): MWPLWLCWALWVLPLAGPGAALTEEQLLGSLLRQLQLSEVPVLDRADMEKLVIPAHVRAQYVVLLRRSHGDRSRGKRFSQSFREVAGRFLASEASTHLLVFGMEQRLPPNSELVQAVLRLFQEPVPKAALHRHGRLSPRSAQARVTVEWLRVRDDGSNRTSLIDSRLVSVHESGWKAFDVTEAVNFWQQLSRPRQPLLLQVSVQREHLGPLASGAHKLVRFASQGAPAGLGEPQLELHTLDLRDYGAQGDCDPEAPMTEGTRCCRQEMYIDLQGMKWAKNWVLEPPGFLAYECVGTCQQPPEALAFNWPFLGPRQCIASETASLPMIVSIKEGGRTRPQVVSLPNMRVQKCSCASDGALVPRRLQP
The target in assay [14] is Calmodulin-1 (Homo sapiens) (UniProt P0DP23). Nature of the assay: CALM1 binders on microarrays, EGTA buffer, profiling panel, biochemical, small-molecule microarray, Cy5-labelled CALM1 (AID 1111).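 Also: labelled calmodulin applied in Tris saline Tween buffer holding calcium plus EGTA and DTT.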 As to conditions: Cy5-CALM1 binding fluorescence, higher = more signal.
Assay [15] shares this target. Briefly: calcium-bound CALM1 binders on microarrays, profiling panel, artefact control for SMM control-protein annotation, biochemical, small-molecule microarray, Cy5-labelled CALM1, plus calcium (AID 1112).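 Also: score merges spot fluorescence with signal to noise from triplicate slides.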 As to conditions: Cy5-CALM1 binding fluorescence, higher = more signal.
Assay [16] in a line: small-molecule microarray binders of probe aWnt5a, primary screen, biochemical, biotinylated probe, 635/667 nm fluorescence (AID 1113).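 Also: score merges 667 nm fluorescence intensity with signal-to-noise per printed feature.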 The following applies: higher = more signal.
Assay [17] in a line: small-molecule microarray binders of probe aShh, primary screen, biochemical, biotinylated probe, 635/667 nm fluorescence (AID 1114).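 Also: probe is biotin-labelled aShh protein from a stem cell growth factor screen; measures binding of labelled protein to compounds printed on the slide; score merges feature fluorescence at 667 nm with signal-to-noise.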 As to conditions: higher = more signal.
A short description of assay [18]: small-molecule microarray binders of probe aNog, primary screen, biochemical, biotinylated probe, 635/667 nm fluorescence (AID 1115).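 Also: probe is biotinylated aNog protein used at 0.15 µg/mL for 1 h at 4 C; z-score combines 667 nm fluorescence of each spot with its signal to noise.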 The following applies: higher = more signal.
The target in assay [19] is Torsin-1A-interacting protein 1 (Homo sapiens) (UniProt Q5JTV8). Briefly: LAP1 binders from COS7 cell lysate, primary screen, small-molecule microarray, 635/667 nm fluorescence (AID 1116). The following applies: COS7-hLAP1 lysate binding, 635 nm fluorescence, higher = more signal.
Torsin-1A-interacting protein 1 (Homo sapiens), sequence (Q5JTV8 whole entry, looked up): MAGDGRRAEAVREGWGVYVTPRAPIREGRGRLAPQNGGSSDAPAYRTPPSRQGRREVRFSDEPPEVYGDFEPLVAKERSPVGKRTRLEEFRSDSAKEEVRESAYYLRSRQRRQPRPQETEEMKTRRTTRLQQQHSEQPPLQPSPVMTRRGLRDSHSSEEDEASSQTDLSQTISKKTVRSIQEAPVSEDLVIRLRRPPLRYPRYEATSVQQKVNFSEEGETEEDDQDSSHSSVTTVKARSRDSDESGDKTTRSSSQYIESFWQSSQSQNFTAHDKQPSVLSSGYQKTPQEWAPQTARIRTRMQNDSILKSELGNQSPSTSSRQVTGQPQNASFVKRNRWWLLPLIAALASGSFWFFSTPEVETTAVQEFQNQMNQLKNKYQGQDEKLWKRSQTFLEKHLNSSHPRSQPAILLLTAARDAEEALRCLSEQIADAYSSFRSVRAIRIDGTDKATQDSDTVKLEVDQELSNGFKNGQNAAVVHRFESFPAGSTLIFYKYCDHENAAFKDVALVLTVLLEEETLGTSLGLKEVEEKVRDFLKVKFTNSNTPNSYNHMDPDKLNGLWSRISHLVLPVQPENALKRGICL
Assay [20] has as its target Alpha-bungarotoxin (Bungarus multicinctus) (UniProt P60615). Nature of the assay: alpha-bungarotoxin binders on microarray, profiling panel, artefact control for SMM control protein annotation, biochemical, small-molecule microarray, Alexa647 label, 635/667 nm fluorescence (AID 1117). The following applies: alpha-BTX-A647 binding fluorescence, higher = more signal.

Follistatin-related protein 3 (Homo sapiens), sequence (O95633 whole entry, looked up): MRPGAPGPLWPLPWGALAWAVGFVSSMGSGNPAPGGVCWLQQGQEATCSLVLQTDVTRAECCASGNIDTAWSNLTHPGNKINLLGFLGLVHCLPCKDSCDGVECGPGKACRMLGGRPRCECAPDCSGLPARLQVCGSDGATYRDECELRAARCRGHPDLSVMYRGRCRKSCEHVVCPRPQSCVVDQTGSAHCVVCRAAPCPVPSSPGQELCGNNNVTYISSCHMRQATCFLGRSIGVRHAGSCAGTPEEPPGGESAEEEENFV
Alpha-bungarotoxin (Bungarus multicinctus), sequence (P60615 whole entry, looked up): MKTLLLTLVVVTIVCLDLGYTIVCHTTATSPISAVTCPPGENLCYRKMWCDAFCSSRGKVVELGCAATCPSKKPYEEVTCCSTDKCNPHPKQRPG

Turning to `C[N+](C)(C)CCCC[C@@H]1NC(=O)[C@@H]2C[C@H](C(=O)NCCCCCNC(=O)CS)[C@H](c3ccc(O)cc3)N2C1=O`, the composite z-score in [1] was 1.3; in [2], -0.0611; in assay [3], 0.346; in [5], 0.0481; in assay [6] it was -0.638; in assay [7], -0.849. Moreover, the composite z-score is 0.0788 in assay [8]; 0.171 in assay [9]; 0.57 in assay [10]; -0.643 in assay [11]; -0.739 in assay [13]; 0.21 in assay [14]. In addition, the composite z-score in assay [15] is 0.669; in [16] it was -0.191; in assay [17] it was 0.138; in [18], 0.208; in assay [19], 2.19; in assay [20] it was 1.12. Moreover, the z-score in assay [4] was 4.12 (inactive); in [12] it was -0.0298.
With `C=CCNC(=O)[C@@H]1[C@H]2C(=O)O[C@H](c3ccccc3)[C@H](c3ccccc3)N2[C@H](c2ccc(O)cc2)[C@@]12C(=O)Nc1ccc(C#Cc3ccc(OC)cc3)cc12`, the composite z-score came to 0.775 in assay [1]; 0.74 in assay [2]; 0.273 in [3]; 0.564 in assay [5]; 1.26 in assay [6]; 0.312 in assay [7]. The composite z-score is 0.961 in assay [8]; 0.389 in assay [9]; 0.311 in assay [10]; 0.927 in assay [11]; 0.239 in assay [13]; 1.61 in [14]. Besides, the composite z-score in [15] was 0.941; in assay [16] it was -0.0236; in assay [17] it was 1.03; in assay [18], -0.274; in [19] it was 1.02; in [20] it was 2.75. The results for the z-score in assay [4] and in [12] were -0.934 (inactive) and -2.67, respectively.
With `CCCCCCC#C[Si](O[C@H](c1ccccc1)c1cn(Cc2ccccc2)nn1)(C(C)C)C(C)C`, the composite z-score in [1] is -0.068; in assay [2], -0.0783; in [3], -0.14; in assay [5], 0.232; in [6], 0.305; in assay [7] it was 0.302. The composite z-score was 0.388 in [8]; 0.279 in assay [9]; 0.403 in assay [10]; 0.382 in assay [11]; 0.367 in assay [13]; -0.0092 in assay [14]. Moreover, the composite z-score in [15] is 0.716; in [16] it was -0.151; in assay [17], -0.108; in assay [18], -0.183; in assay [19] it was 0.523; in assay [20], 0.172. Further, the z-score was -1.51 (inactive) in [4] and -1.93 in assay [12].
For the compound `O=C1c2ccccc2[C@@]2(Cc3ccccc3N(CC(F)(F)F)C2=O)[C@H](c2ccc(CO)cc2)N1Cc1ccccc1C(F)(F)F`, the composite z-score in assay [1] was -1.84; in assay [2], 0.471; in [3], 0.957; in [5], -0.316; in [6] it was -1.41; in [7], -0.903. Also, the composite z-score in [8] is -1.15; in assay [9] it was -1.95; in [10], 1.04; in assay [11], -0.713; in assay [13], -0.888; in assay [14], -0.434. Also, the composite z-score in assay [15] was 0.0123; in [16], -0.104; in assay [17] it was -0.0243; in assay [18], 0.673; in assay [19], -0.459; in assay [20], -1.7. The figures for the z-score in assay [4] and in [12] were -0.0373 (inactive) and 0.301, respectively.
As for `CC(C)N1C(=O)c2ccccc2[C@@H](C(=O)NCc2ccccc2)[C@@H]1c1ccc(CO)cc1`, the composite z-score in assay [1] was 1.05; in assay [2], 0.326; in assay [3] it was 0.932; in [5], -0.844; in assay [6] it was 0.192; in [7], -0.183. Also, the composite z-score in [8] was -0.0398; in assay [9], -0.319; in assay [10], 0.481; in assay [11], 0.319; in [13] it was -0.514; in assay [14], -0.808. In addition, the composite z-score in [15] was 0.306; in [16], -0.178; in assay [17] it was -0.203; in assay [18] it was 0.198; in [19] it was 0.481; in assay [20], -1.92. In addition, the z-score was -0.242 (inactive) in assay [4] and 0.313 in assay [12].

Values taken from PubChem BioAssay.
